Screening results deposited in PubChem by National Center for Advancing Translational Sciences (NCATS).
S16 viability: cytotoxicity in S16 Pmp22-F2sN Schwann cells; Potency, µM (titrated, usually from 57.5 µM), usual class: cytotoxic; S16 Pmp22-F2sN Schwann cells viability, CellTiter-Glo, 24 h; 43,000 tested, 0.48% active; note: nearly all actives have a fitted effect of over 65% in size
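Luminescence from CellTiter-Glo, read by CCD camera after a 15 min room-temperature incubation, served as the viability signal. Reporter Schwann cells (S16 Pmp22-F2sN) had been treated with pin-transferred compounds for 24 h at 37C.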
p53null 39C kill: selectivity test: cytotoxicity in p53 null cells, nonpermissive temperature; H1299 p53-null (neo) cells, 39C, ATPlite viability, 24 h; 55,000 tested, 0.97% active; Potency, µM (titrated, usually from 46.1 µM), actives largely listed as cytotoxic; AID 904; note: nearly all actives have a fitted effect of over 50% in size
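Temperature-shift cytotoxicity format: compound titrations on p53-null or A138V-expressing H1299 cells held 24 hr at 39C, cell ATP then measured, AC50 from Hill model.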
p53null 32C tox: selectivity test: cytotoxicity in p53 null cells, permissive temperature | H1299-neo p53 null cells, ATP luminescence, 24 h, 32C | Potency, µM (top dose mostly 46.1 µM), usual class: cytotoxic | 55,000 tested, 0.62% active; note: nearly all actives have a fitted effect of over 55% in size
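Cells lacking p53 (H1299-neo) are plated at 600 per well and allowed to settle overnight at 37C. Test compounds (up to 46 uM) are added and held 24 hours at 32C, then ATP is quantified by luminescence.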
PMP22 txn prim: PMP22 gene transcription modulation; AID 1508649; Potency, µM (doses to about 57.5 µM), usual class: inhibitors; S16 Pmp22-F2sN Schwann cells (luciferase reporters placed in the Pmp22 gene), FLuc/NLuc coincidence luminescence, 24 h; 43,000 tested, 2% active; active = clear falling dose curves in both reporters; inconclusive = both reporters move, but less clearly or upward; inactive = either reporter flat; the % is the NLuc reporter signal
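Reporter cells (S16 Pmp22-F2sN, 500–1,000 per well) exposed to compounds for 24 h, 37C, 5% CO2; lysis with FLuc read after 10 min, then Stop&Glo and NLuc read after 10 min.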
mTORC1 inh: reduces mTORC1 signaling in Tsc2 and p53 null MEF cells. 44,000 tested, 0.78% active. AID 493208. Tsc2-/- p53-/- MEF, phospho-rpS6 immunofluorescence/PI, 24 h. Potency, µM (series often up to 38.3 µM), most hits filed as inhibitors; note: nearly all actives have a fitted effect of over 50% in size
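Cell-based qHTS: Tsc2-/- p53-/- MEF, 24 h cpd, 37 °C; fix/perm, anti-phospho-S6 Alexa-488 + PI; Acumen 488 nm scan; pS6/PI ratio, % positive cells; rapamycin 7.5 nM = inhibition ref; PI count = viability.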
SKOV3 invasion: blocks SKOV3ip1 adhesion and invasion in omental model | SKOV3ip1-GFP adhesion/invasion on 3D omental model, fluorescence | Potency, µM (highest dose often 45.8 µM), hits mostly inhibitors | 46,000 tested, 0.1% active | AID 1963576; note: nearly all actives have a fitted effect of over 65% in size
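Primary human omental fibroblast/mesothelial 3D culture pre-formed 48 h. SKOV3ip1-GFP cells added with compounds (0.36-46 umol/L), incubated 2 h RT/16 h 37 C, fixed; GFP cells quantified at 488/509 nm.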
NLuc sat counter: counter-screen for PMP22 expression modulators: NanoLuc inhibition, saturating substrate; Potency, µM (series often up to 57.5 µM), usual class: inhibitors; shares compounds with PMP22 txn prim; 690 tested, 4% active; Secreted NLuc enzyme (filtered S16 cell medium), Nano-Glo luminescence; AID 1508638
NLuc Km counter: NanoLuc inhibition at Km substrate, PMP22 artifact check | shares compounds with PMP22 txn prim | secreted NLuc enzyme, coelenterazine luminescence, Km conditions | Potency, µM (top dose mostly 57.5 µM), hits mostly inhibitors | 690 tested, 5% active | AID 1508639
FLuc counter: counter-screen for PMP22 expression modulators: firefly luciferase inhibition; purified P. pyralis FLuc, luminescence, 10 min; 690 tested, under 10 active; Potency, µM (doses to about 57.5 µM), actives largely listed as inhibitors; shares compounds with PMP22 txn prim
Target sequence (P08659 whole entry, looked up): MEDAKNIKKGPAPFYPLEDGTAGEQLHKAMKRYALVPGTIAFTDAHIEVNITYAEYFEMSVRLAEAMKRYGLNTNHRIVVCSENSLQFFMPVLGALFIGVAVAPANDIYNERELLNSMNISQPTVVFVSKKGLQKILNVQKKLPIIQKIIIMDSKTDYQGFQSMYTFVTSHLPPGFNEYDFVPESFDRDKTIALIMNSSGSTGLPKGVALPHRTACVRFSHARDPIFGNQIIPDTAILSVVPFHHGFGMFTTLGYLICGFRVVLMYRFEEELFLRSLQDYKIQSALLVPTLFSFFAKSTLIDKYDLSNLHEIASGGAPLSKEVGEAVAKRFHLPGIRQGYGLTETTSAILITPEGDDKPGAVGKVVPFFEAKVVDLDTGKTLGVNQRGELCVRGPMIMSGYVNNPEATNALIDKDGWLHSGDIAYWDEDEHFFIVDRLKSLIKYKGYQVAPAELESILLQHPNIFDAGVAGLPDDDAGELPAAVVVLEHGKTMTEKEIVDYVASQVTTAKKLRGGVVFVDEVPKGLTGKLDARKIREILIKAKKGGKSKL
S16 viab conf: S16 Schwann cell cytotoxicity, confirmatory; 690 tested, 7% active; shares compounds with PMP22 txn prim; Potency, µM (series often up to 57.5 µM), most hits filed as cytotoxic; S16 Schwann cells viability, CellTiter-Glo ATP luminescence, 24 h
PMP22 txn cnf: PMP22 transcription modulation, confirmatory; AID 1508646; S16 Schwann cells Pmp22-F2sN, dual luciferase, 24 h; Potency, µM (doses to about 57.5 µM), hits mostly inhibitors; shares compounds with PMP22 txn prim; 690 tested, 22% active; active = clear falling dose curves in both reporters; inconclusive = both reporters move, but less clearly or upward; inactive = either reporter flat; the % is the FLuc reporter signal
PMP22 prot conf: confirmation of modulators of rat PMP22 protein expression. shares compounds with PMP22 txn prim. S16 Schwann cells Pmp22-HiBiT, luminescence, 48 h. Potency, µM (doses to about 27.9 µM), usual class: inhibitors. 95 tested, under 10 active
Target sequence (P25094 whole entry, looked up): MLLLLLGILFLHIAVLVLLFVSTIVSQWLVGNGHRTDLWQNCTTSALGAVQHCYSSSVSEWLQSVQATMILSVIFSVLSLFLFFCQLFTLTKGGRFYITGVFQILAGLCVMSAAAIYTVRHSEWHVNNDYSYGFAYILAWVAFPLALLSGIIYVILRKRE
Hits are given with their value; i = inactive; ? = inconclusive; nt = not tested or not shown. Only some compounds are listed: those with a hit (about 3% of all), similar ones and a draw of the others. Unless noted, calls come from the whole dose curve; as a rule, active = well fitted curve in the direction sought with a large enough effect; inconclusive = small, poorly fitted or top-dose-only effect, or another doubt; inactive = no such curve, though single readings can be large; an effect the other way counts as inactive or inconclusive.

SMILES | S16 viability | p53null 39C kill | p53null 32C tox | PMP22 txn prim | mTORC1 inh | SKOV3 invasion | NLuc sat counter | NLuc Km counter | FLuc counter | S16 viab conf | PMP22 txn cnf | others
COc1ccc(N(C(=O)c2cc(OC)c(OC)c(OC)c2)S(=O)(=O)c2ccc(C)cc2)cc1 | ? | i | i | 18.9µM | i | i | i | i | i | i | i
Cc1ccc(/C=C/c2onc(C)c2S(=O)(=O)N2CCC(C(=O)N3CCN(c4ccccc4F)CC3)CC2)cc1 | i | i | i | i | i | i | nt | nt | nt | nt | nt
CCOc1ccc(CNS(=O)(=O)c2cc(-c3cc(C)no3)ccc2C)cc1OC | i | i | i | i | i | i | nt | nt | nt | nt | nt
COc1ccc(C(=O)Nc2ccc3nc(SCC(=O)N4CCc5ccccc54)sc3c2)cc1 | i | i | i | i | i | i | nt | nt | nt | nt | nt
Cc1cc(C)c(NS(=O)(=O)c2cc(-c3cnc(C4CC4)o3)ccc2C)c(C)c1 | i | i | i | i | i | ? | nt | nt | nt | nt | nt
O=C(Nc1cccc(-c2nc3ccccc3o2)c1)C(F)(F)F | ? | i | ? | 8µM | i | ? | ? | ? | ? | i | ?
O=c1cc(CN2CCOCC2)occ1OCCCCCSc1ccnc2cc(C(F)(F)F)ccc12 | nt | nt | nt | nt | nt | i | nt | nt | nt | nt | nt
COC(=O)c1c(-c2ccc(Cl)cc2)noc1N1CCN(c2ccc(C)cc2C)CC1 | ? | ? | i | 10µM | i | i | i | i | i | ? | 19.3µM
O=C(Cn1cc(C(=O)c2ccco2)c2ccccc21)Nc1ccccc1C(F)(F)F | i | i | i | 12µM | i | i | i | i | i | i | i
O=C(CCS(=O)(=O)c1nc(-c2ccc3c(c2)OCO3)cc(C(F)(F)F)n1)Nc1ccccc1F | i | i | i | ? | i | ? | nt | nt | nt | nt | nt
CCc1ccccc1NC(=O)Cn1nnc(C(=O)NCc2cccs2)c1N | i | i | i | ? | i | ? | i | i | i | i | ?
COc1ccc(-n2nc3c(N4CCCC(C(=O)NCc5ccccc5C)C4)nnc(C)c3c2C)cc1 (stereo not given) | 25.1µM | 15.8µM | ? | 12.6µM | 5.21µM | ? | i | i | i | 21.7µM | ?
CCOc1ccc(C(=O)Nc2ccc3nc(SCCOc4ccccc4)sc3c2)cc1 | i | i | i | 11µM | i | i | i | i | i | i | i
CCCNC(=O)c1cnn2c(C)c(Cc3c(C)cc(C)cc3C)c(C)nc12 | ? | i | i | 16µM | i | i | ? | 22µM | i | i | ?
Cc1ccc(O)c(-c2n[nH]c3c2C(c2ccc(F)cc2)N(Cc2ccco2)C3=O)c1 (stereo not given) | i | ? | i | 20µM | i | ? | i | ? | i | i | i
Cn1cnc(-c2cc3nccc(Oc4ccc(NC(=S)NC(=O)Cc5ccccc5)cc4F)c3s2)c1 | nt | nt | nt | nt | nt | i | nt | nt | nt | nt | nt
CCCCN(Cc1ccco1)C(=O)c1cc2c(s1)-c1c(C)cccc1OC2 | i | i | i | ? | i | i | nt | nt | nt | nt | nt
O=C(NC1CCCCC1)c1ccc(Cn2c(SCc3ccccc3F)nc3cccnc32)cc1 | ? | i | i | i | i | i | nt | nt | nt | nt | nt
N=c1n(CCN2CCCCC2)c2ccccc2n1CC(O)COc1ccc(Cl)cc1Cl (stereo not given) | ? | 13µM | 18µM | 12µM | 3.7µM | ? | i | i | i | 31µM | ?
CCN1CCOC(=O)C1CC(=O)Nc1cc(Cl)ccc1OC (stereo not given) | ? | nt | nt | 18.9µM | ? | i | i | i | i | i | ?
COc1ccc(CCNC(=O)c2ccc(Cn3c(=O)c4ccccc4n(Cc4cccc(F)c4)c3=O)cc2)cc1OC | i | ? | i | ? | i | i | nt | nt | nt | nt | nt
O=S(=O)(c1ccc(Cl)cc1)N1CCC(c2ccncc2)CC1 | i | i | i | i | i | i | nt | nt | nt | nt | nt
COCCCn1c(=N)c(C(=O)NCC2CCCO2)cc2c(=O)n3cccc(C)c3nc21 (stereo not given) | nt | nt | i | nt | nt | nt | nt | nt | nt | nt | nt
Cn1cc(CNCC2CCN(c3ncc(C(=O)NO)cn3)CC2)c2ccccc21 | nt | nt | nt | nt | nt | i | nt | nt | nt | nt | nt
NS(=O)(=O)OC[C@@H]1C[C@@H](n2ccc3c(N[C@H]4CCc5ccccc54)ncnc32)C[C@H]1O | nt | nt | nt | nt | nt | i | nt | nt | nt | nt | nt
SMILES | S16 viability | p53null 39C kill | p53null 32C tox | PMP22 txn prim | mTORC1 inh | SKOV3 invasion | NLuc sat counter | NLuc Km counter | FLuc counter | S16 viab conf | PMP22 txn cnf | others
Cc1ccc(NC(=O)C2(c3ccc4c(c3)OC(F)(F)O4)CC2)nc1-c1cccc(C(=O)O)c1 | nt | nt | nt | nt | nt | i | nt | nt | nt | nt | nt
Cc1nc(NC(=O)N2CCC[C@@H]2C(N)=O)sc1-c1ccnc(C(C)(C)C(F)(F)F)c1 | nt | nt | nt | nt | nt | i | nt | nt | nt | nt | nt
Cc1oc(-c2ccc(Cl)cc2)nc1CN1CCCC(C(=O)NCc2ccccc2)C1 (stereo not given) | i | i | i | 18µM | i | i | ? | ? | i | i | ?
CCc1ccccc1NC(=O)Cn1nc(CC)n2c(cc3sccc32)c1=O | i | i | i | i | i | i | i | i | i | i | ?
Cc1ccc(OCCSc2nc3ccc(NC(=O)c4ccc5c(c4)OCO5)cc3s2)cc1 | i | i | i | 14µM | i | i | i | i | i | ? | ?
COc1ccc(NC(=O)Cn2nnc(C(=O)NCc3cccs3)c2N)cc1 | i | i | i | i | i | i | nt | nt | nt | nt | nt
C[C@]1(c2nc3c(C(N)=O)cccc3[nH]2)CCCN1 | nt | nt | nt | nt | nt | i | nt | nt | nt | nt | nt
